Here are results for six molecules from PubChem BioAssay.

The source made the active and inactive calls.

Test [1] has as its system Human papillomavirus type 1a protein E7 (residues 44-93). The experiment in a line: small molecules binding HPV E7 44-93 – biochemical, small-molecule microarray, residues 44-93, 635 nm fluorescence, primary screen (AID 1108).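 Further: E7 fragment applied at 1 µg/mL in TBST for 1 h at 4 C; score combines spot fluorescence with its signal to noise ratio.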 The following applies: fluorescence 635 nm, higher = more signal.
Test [2] in a line: hepatitis C replication reporter changes, two-sided – Huh7 cells, luciferase reporter, HCV replication inhibitor project, primary screen (AID 1109).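 Further: huh7 hepatoma cells harbouring a luciferase neomycin HCV replicon reporter; luciferase luminescence as measure of HCV replicon replication; test concentration not given here.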 The following applies: Huh7 HCV replicon luciferase reporter, 48 h; higher = more signal.
The target in test [3] is Left-right determination factor 2 (Homo sapiens) (UniProt O00292). The test is described as follows: small molecules binding LEFTY2 protein – biochemical, small-molecule microarray, 635 nm fluorescence scan, primary screen (AID 1110). The following applies: higher = more signal.
Left-right determination factor 2 (Homo sapiens), sequence (O00292 whole entry, looked up): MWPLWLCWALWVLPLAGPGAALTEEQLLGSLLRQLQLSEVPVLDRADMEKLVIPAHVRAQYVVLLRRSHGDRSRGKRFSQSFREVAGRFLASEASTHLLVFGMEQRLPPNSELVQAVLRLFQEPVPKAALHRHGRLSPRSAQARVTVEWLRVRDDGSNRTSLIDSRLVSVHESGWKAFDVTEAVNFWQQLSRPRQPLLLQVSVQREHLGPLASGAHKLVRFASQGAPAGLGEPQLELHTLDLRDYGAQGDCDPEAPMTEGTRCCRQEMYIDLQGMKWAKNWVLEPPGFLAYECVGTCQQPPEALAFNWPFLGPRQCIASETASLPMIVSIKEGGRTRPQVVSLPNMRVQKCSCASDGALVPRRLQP
In test [4] the target is Calmodulin-1 (Homo sapiens) (UniProt P0DP23). The test is described as follows: small molecules binding calmodulin-1 with EGTA – biochemical, small-molecule microarray, Cy5-labelled CALM1, profiling panel (AID 1111).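 Further: labelled calmodulin applied in Tris saline Tween buffer holding calcium plus EGTA and DTT.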 The following applies: Cy5-CALM1 binding fluorescence, higher = more signal.
For test [5] the target is unchanged. The experiment in a line: small molecules binding Ca-loaded calmodulin-1 – biochemical, small-molecule microarray, Cy5-labelled CALM1, plus calcium, artefact control for SMM control-protein annotation, profiling panel (AID 1112).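 Further: score merges spot fluorescence with signal to noise from triplicate slides.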 The conditions noted are these: Cy5-CALM1 binding fluorescence, higher = more signal.
Test [6] can be described thus: probe aWnt5a binding to arrayed compounds – biochemical, biotinylated probe, 635/667 nm fluorescence, primary screen (AID 1113).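 Further: score merges 667 nm fluorescence intensity with signal-to-noise per printed feature.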 The conditions noted are these: small-molecule microarray, higher = more signal.
A short description of test [7]: probe aShh binding to arrayed compounds – biochemical, biotinylated probe, 635/667 nm fluorescence, primary screen (AID 1114).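 Further: probe is biotin-labelled aShh protein from a stem cell growth factor screen; measures binding of labelled protein to compounds printed on the slide; score merges feature fluorescence at 667 nm with signal-to-noise.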 The following applies: small-molecule microarray, higher = more signal.
Test [8] can be described thus: probe aNog binding to arrayed compounds – biochemical, biotinylated probe, 635/667 nm fluorescence, primary screen (AID 1115).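 Further: probe is biotinylated aNog protein used at 0.15 µg/mL for 1 h at 4 C; z-score combines 667 nm fluorescence of each spot with its signal to noise.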 The conditions noted are these: small-molecule microarray, higher = more signal.
Test [9] has as its target Torsin-1A-interacting protein 1 (Homo sapiens) (UniProt Q5JTV8). The test is described as follows: compound microarray binding of lysate hLAP1 – cell lysate, small-molecule microarray, COS7 lysate, 635/667 nm fluorescence, primary screen (AID 1116). The following applies: 635 nm fluorescence, higher = more signal.
For test [10], the target named is Alpha-bungarotoxin (Bungarus multicinctus) (UniProt P60615). The experiment in a line: compounds binding labelled alpha-BTX control protein – biochemical, small-molecule microarray, Alexa647 label, 635/667 nm fluorescence, artefact control for SMM control protein annotation, profiling panel (AID 1117). The conditions noted are these: alpha-BTX-A647 binding fluorescence, higher = more signal.
Alpha-bungarotoxin (Bungarus multicinctus), sequence (P60615 whole entry, looked up): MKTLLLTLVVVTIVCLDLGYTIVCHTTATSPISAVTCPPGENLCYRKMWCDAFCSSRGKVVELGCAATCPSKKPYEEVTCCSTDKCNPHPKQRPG

Another test has as its target Albumin (Bos taurus) (UniProt P02769). The test is described as follows: compounds binding labelled BSA control protein – biochemical, small-molecule microarray, Alexa647 label, 635/667 nm fluorescence, artefact control for SMM control protein annotation, profiling panel (AID 1118).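 Further: score merges 667 nm emission intensity and signal-to-noise per printed compound spot.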 The following applies: BSA-A647 binding, fluorescence 635 nm, higher = more signal.
Test [11] in a line: probe aXIP binding to arrayed compounds – biochemical, NeuroSMM set, 635/667 nm fluorescence, primary screen (AID 1119).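 Further: probe is the protein aXip251-270 applied at 1 µg/mL to compound-printed slides; binding of probe to printed compounds measured as 667 nm fluorescence plus signal to noise.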 The following applies: small-molecule microarray, higher = more signal, called active from +8 up or from −8 down.
Test [12] can be described thus: probe aNOTCH3 binding on compound microarray – biochemical, small-molecule microarray, 635/667 nm fluorescence, primary screen (AID 1120).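 Further: probe is a biotin-tagged antibody raised against NOTCH3 rather than NOTCH3 protein; score merges spot fluorescence near 667 nm with spot signal to noise.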 The following applies: higher = more signal.
Test [13] can be described thus: probe aNOTCH2 binding on compound microarray – biochemical, small-molecule microarray, 635/667 nm fluorescence, primary screen (AID 1121).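 Further: score merges feature fluorescence read at 667 nm with its signal to noise.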 The conditions noted are these: higher = more signal.
The target of test [14] is Carbonic anhydrase 2 (Homo sapiens) (UniProt P00918). The test is described as follows: compounds binding carbonic anhydrase 2 – biochemical, small-molecule microarray, Alexa647-labelled CAII, profiling panel (AID 1122). The following applies: CAII-A647 binding fluorescence, higher = more signal.
The nature of test [15]: COS7 lysate on small-molecule microarray, probe aHis, 635 nm (AID 1123).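 Further: z-score combines 667nm fluorescence intensity with signal-to-noise per printed compound spot.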 The following applies: COS7 cell lysate, fluorescence, higher = more signal.
Test [16] is described as follows: probe aLAP1 signal on lysate-treated microarray – cell lysate, small-molecule microarray, COS7 lysate, primary screen (AID 1124).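 Further: lysate comes from COS7 cells expressing LAP1 and is applied at 0.3 µg/mL; score merges spot fluorescence near 667 nm with signal-to-noise over triplicate slides.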 The following applies: probe aLAP1, fluorescence, higher = more signal.
A further test relates to Sam68 (KHDRBS1). The experiment in a line: compounds binding KHDRBS1 protein – biochemical, small-molecule microarray, 635 nm fluorescence, primary screen (AID 1125).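 Further: score merges 667 nm channel intensity with signal to noise over triplicate slides.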 The following applies: higher = more signal.
Test [17] has as its system Chordin-like protein 2 (CHRDL2). The experiment in a line: compounds binding chordin-like 2 – biochemical, small-molecule microarray, 635 nm fluorescence, primary screen (AID 1126).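 Further: printed compound slides probed with Chrdl2 protein at 4 µg/mL for 1 h at 4 C; score merges 667 nm emission intensity with signal to noise over three replicate slides.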 The following applies: fluorescence 635 nm, higher = more signal.
Test [18] deals with Concanavalin-A (Canavalia ensiformis) (UniProt P02866). The experiment in a line: compounds binding concanavalin A lectin – biochemical, small-molecule microarray, Alexa647 label, 635 nm, artefact control for SMM control protein annotation, primary screen (AID 1127).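 Further: z combines 667 nm emission intensity with signal-to-noise across three replicate slides.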 The conditions noted are these: ConA-A647 binding fluorescence, higher = more signal.
Concanavalin-A (Canavalia ensiformis), sequence (P02866 whole entry, looked up): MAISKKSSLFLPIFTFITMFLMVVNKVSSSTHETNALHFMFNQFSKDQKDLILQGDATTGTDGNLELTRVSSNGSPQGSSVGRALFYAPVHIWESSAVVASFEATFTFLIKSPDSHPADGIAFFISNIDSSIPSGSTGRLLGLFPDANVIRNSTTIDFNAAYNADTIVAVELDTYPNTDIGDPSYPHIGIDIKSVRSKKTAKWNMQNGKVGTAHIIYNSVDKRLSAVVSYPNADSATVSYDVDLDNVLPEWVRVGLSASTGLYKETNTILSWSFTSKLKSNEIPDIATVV

Torsin-1A-interacting protein 1 (Homo sapiens), sequence (Q5JTV8 whole entry, looked up): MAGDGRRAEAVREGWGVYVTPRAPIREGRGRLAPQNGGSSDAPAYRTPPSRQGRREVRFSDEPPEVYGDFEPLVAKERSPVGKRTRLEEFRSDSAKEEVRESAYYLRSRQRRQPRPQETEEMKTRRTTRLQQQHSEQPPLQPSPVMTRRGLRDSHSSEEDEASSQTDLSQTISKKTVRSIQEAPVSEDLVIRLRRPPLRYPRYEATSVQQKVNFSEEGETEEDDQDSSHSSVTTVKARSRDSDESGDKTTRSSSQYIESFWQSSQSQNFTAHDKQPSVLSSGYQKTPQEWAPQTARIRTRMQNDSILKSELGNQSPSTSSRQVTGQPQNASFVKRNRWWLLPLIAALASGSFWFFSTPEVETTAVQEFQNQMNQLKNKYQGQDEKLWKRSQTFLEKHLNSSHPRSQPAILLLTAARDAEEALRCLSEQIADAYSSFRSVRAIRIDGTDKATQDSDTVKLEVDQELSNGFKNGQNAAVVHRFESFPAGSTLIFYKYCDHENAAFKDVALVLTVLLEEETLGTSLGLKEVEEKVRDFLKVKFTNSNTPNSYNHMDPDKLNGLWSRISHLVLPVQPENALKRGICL
Albumin (Bos taurus), sequence (P02769 whole entry, looked up): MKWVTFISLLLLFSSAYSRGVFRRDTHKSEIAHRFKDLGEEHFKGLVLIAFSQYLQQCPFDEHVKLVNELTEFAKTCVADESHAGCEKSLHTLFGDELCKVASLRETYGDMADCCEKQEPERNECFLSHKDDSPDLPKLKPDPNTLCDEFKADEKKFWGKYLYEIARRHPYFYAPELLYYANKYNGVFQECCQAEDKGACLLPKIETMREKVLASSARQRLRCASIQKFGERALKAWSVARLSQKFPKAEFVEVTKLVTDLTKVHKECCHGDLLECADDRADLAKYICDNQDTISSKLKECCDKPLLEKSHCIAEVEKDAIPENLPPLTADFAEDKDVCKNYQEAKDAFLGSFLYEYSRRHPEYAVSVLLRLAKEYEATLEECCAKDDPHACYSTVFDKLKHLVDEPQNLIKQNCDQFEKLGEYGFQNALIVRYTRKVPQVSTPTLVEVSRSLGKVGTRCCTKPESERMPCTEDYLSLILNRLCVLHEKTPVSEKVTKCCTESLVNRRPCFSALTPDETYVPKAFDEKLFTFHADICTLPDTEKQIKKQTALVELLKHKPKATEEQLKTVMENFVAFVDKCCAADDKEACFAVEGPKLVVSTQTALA

Turning to `CCOC(=O)[C@H](CC(C)C)NC(=O)CCC1CC(OC(=O)NCCc2ccc(F)cc2)CC2(CCCC(COC(=O)NCCOC)O2)O1` (stereo not given in full), the composite z-score was 1.34 in [1]; 1.12 in test [3]; 0.217 in [4]; -0.119 in test [5]; -0.176 in [6]; -0.0769 in test [7]. Also, the composite z-score in [8] is -0.438; in test [9], 0.461; in [10], 0.411; with Albumin (Bos taurus) it was 0.502; in [12] it was -0.0573; in test [13], -0.171. The composite z-score in test [14] was 0.0663; in test [15], 0.5; in test [16] it was 0.417; with Sam68 (KHDRBS1), 1.29; in [17], 0.515; in test [18] it was 0.646. Further, in test [2], the z-score was -0.694. In [11], the composite Z-score was 0.795 (inactive).
On to `CC(=O)OC[C@H]1O[C@H](C#CCC2CCCCC2)C=C[C@@H]1OC(C)=O`, for which the composite z-score in test [1] was 1.12; in test [3], 0.992; in [4] it was 0.235; in test [5] it was -0.26; in test [6], -0.154; in test [7] it was 0.194. Also, the composite z-score in test [8] is 0.129; in test [9], 0.471; in test [10], 0.36; with Albumin (Bos taurus) it was 0.718; in [12], -0.154; in test [13], -0.0632. Moreover, the composite z-score in test [14] stood at 0.494; in test [15] it was 0.853; in test [16], 0.53; in the test with Sam68 (KHDRBS1) it was 0.953; in [17] it was 0.32; in test [18], 1.04. In [2], the z-score is -2.57. Moreover, the composite Z-score in [11] was -0.106 (inactive).
With `CCOC(=O)[C@H](Cc1ccccc1)NC(=O)CCC1CC(OC(=O)NCc2ccc3c(c2)OCO3)CC2(CCCC(COC(=O)NCCCN3CCCC3=O)O2)O1` (stereo not given in full), the composite z-score was 1.35 in [1]; 0.56 in test [3]; 0.972 in test [4]; 0.356 in [5]; -0.0607 in test [6]; -0.229 in [7]. The composite z-score is -0.0604 in test [8]; 0.799 in test [9]; 0.426 in [10]; 0.613 in the test with Albumin (Bos taurus); -0.0204 in test [12]; -0.179 in [13]. Moreover, the composite z-score was 0.454 in [14]; 1.27 in test [15]; 0.334 in test [16]; 1.32 with Sam68 (KHDRBS1); 0.329 in test [17]; 1.1 in [18]. Moreover, the z-score in test [2] is -1.93. Further, the composite Z-score in [11] is 0.581 (inactive).
`CCN1C(=O)[C@H]2[C@H]3[C@H](O)[C@H](O)CC(=NOCC[C@@H]4C=C[C@H](OC(C)=O)[C@@H](COC(C)=O)O4)[C@@H]3CC[C@H]2C1=O`: the composite z-score was -0.263 in test [1]; 0.736 in [3]; -0.207 in [4]; -0.225 in test [5]; 0.0102 in test [6]; 0.0899 in [7]. Besides, the composite z-score in test [8] is 0.029; in test [9] it was -0.359; in test [10], 0.391; with Albumin (Bos taurus), 0.541; in test [12] it was -0.149; in test [13] it was -0.12. Besides, the composite z-score in [14] was found to be 0.385; in test [15] it was 0.305; in [16], 0.256; in the test on Sam68 (KHDRBS1), 0.214; in test [17], 0.63; in test [18] it was 0.544. The z-score in [2] was -1.04. For the same molecule, the composite Z-score in test [11] is 0.501 (inactive).
Turning to `CCN1C(C)=C(C(=O)OC)[C@@H](c2ccccc2)N2C(=O)[C@](O)(C(=O)OC)CC(C(C)=O)=C12`, the composite z-score was 0.285 in test [1]; 0.784 in [3]; -0.232 in [4]; -0.604 in test [5]; -0.0037 in test [6]; -0.179 in [7]. The composite z-score was 0.0511 in [8]; 0.455 in [9]; 0.371 in test [10]; -0.428 with Albumin (Bos taurus); -0.15 in test [12]; -0.207 in test [13]. In addition, the composite z-score in test [14] was -0.174; in test [15] it was -0.0478; in test [16], -0.152; with Sam68 (KHDRBS1), -0.37; in test [17], 0.285; in test [18] it was 0.29. The z-score in test [2] was 0.308. Also, the composite Z-score in [11] was -0.686 (inactive).
For `COc1ccc(COC(=O)NN=C2C[C@@H](O)[C@@H](O)[C@@H]3[C@@H]4C(=O)N([C@@H](C)c5ccccc5)C(=O)[C@@H]4CC[C@@H]23)cc1`, the composite z-score in test [1] is -0.372; in test [3], 0.609; in test [4], -0.213; in test [5], -0.392; in test [6], -0.169; in [7], 0.0121. Moreover, the composite z-score in [8] is -0.288; in test [9], 0.51; in test [10], 0.0288; with Albumin (Bos taurus) it was 0.274; in [12], -0.0697; in test [13], 0.0318. Further, the composite z-score in [14] is 0.171; in [15], -0.211; in test [16], 0.131; with Sam68 (KHDRBS1), -0.196; in test [17] it was 0.448; in test [18], 0.162. In addition, the z-score in test [2] is 0.426. The composite Z-score in test [11] is -0.228 (inactive).
